Assay outcomes deposited in PubChem by several laboratories.
TIM10 inh – growth inhibitors of isogenic TIM10 control yeast, primary screen, counter-screen for tim10-1 yeast inhibitor project, luminescence, uHTS. AID 463195, 2010. S. cerevisiae TIM10 strain growth, BacTiter-Glo luminescence, 24 h. 330,000 tested, 1.4% active. inhibition, % at 10 µM;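 active = inhibition of 40% or more at the single tested concentration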;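 note: wild-type TIM10 isogenic control strain grown at permissive 25 °C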
SKKanGAS inh – S. pyogenes SKKanGAS growth inhibitors in kanamycin, primary screen, streptokinase expression inhibitor project, SKKanGAS strain, BacTiter-Glo luminescence; 6 h; inhibition, % at 7.5 µM; 300,000 tested, 1.3% active; AID 1662, 2009;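 active = mean replicate score, as percent of positive control median, at least 50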;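 note: strain carries kanamycin resistance gene driven by streptokinase promoter and grows in 40 µg/ml kanamycin; loss of luminescence reflects streptokinase promoter inhibition or plain growth inhibition; 0% = median of DMSO wells and 100% = positive control at its reference dose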
NALP3 yeast inh – NALP3 inflammasome inhibitors in reconstituted yeast, primary screen, luminescence, uHTS; Yeast reconstituted NLRP3/ASC/caspase-1, beta-gal luminescence, 24 h; 330,000 tested, 0.39% active; inhibition, % at 10 µM;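 active = inhibition of 50% or more; inactive = inhibition below 50%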;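 note: plate controls were induced DMSO wells for no effect and uninduced yeast grown without galactose for full effect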
tim10-1 inh – growth inhibitors of tim10-1 mutant yeast, primary screen, luminescence, uHTS | S. cerevisiae tim10-1 ts strain growth, BacTiter-Glo, 24 h | inhibition, % at 20 µM | 330,000 tested, 2.2% active;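 active = inhibition of at least 40%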;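 note: mutant grown at 25 °C; 0% = DMSO wells with yeast and 100% = wells holding no yeast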
tim23-1 inh – growth inhibitors of tim23-1 mutant yeast, primary screen, luminescence, uHTS | AID 463212, 2010 | inhibition, % at 20 µM | S. cerevisiae tim23-1 growth, BacTiter-Glo luminescence, 24 h | 330,000 tested, 1.3% active;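 active = growth inhibition of the mutant yeast at or above 50%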;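 note: temperature-sensitive mutant grown at 25 °C; plate controls were DMSO-treated mutant yeast for no effect and medium wells lacking yeast for full effect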
tim10-1 conf – growth inhibitors of tim10-1 mutant yeast, confirmation, single concentration, luminescence, S. cerevisiae; shares compounds with tim10-1 inh; S. cerevisiae tim10-1 ts strain growth, BacTiter-Glo, 24 h; inhibition, % at 20 µM; 7,400 tested, 56% active;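 active = inhibition of yeast growth at or above a set limit in either of two repeat tests at 20 µM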;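 note: tim10-1 mutant grown at permissive 25 °C to find synthetic lethal compounds; 0% = DMSO yeast wells and 100% = medium wells without yeast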
tim10 confirm – growth inhibitors of wild-type TIM10 yeast, confirmation, counter-screen for tim10-1 synthetic lethality project, single concentration, luminescence, S. cerevisiae | inhibition, % at 10 µM | S. cerevisiae tim10 strain growth, BacTiter-Glo luminescence, 24 h | 4,600 tested, 63% active | shares compounds with TIM10 inh;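 active = inhibition of yeast growth at or above a set limit in either of two replicates at 10 µM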;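 note: this counterscreen used the strain with wild-type TIM10; 0% = yeast with DMSO and 100% = medium wells lacking yeast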
tim23-1 conf – tim23-1 mutant yeast growth inhibitors, confirmation, luminescence, single concentration. shares compounds with tim23-1 inh. S. cerevisiae tim23-1 growth, BacTiter-Glo luminescence, 24 h. inhibition, % at 20 µM. 4,400 tested, 83% active;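 active = inhibition above about 39% in either of two replicate wells at 20 µM, limit read from the data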;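 note: temperature-sensitive tim23-1 mutant grown at 25 °C; 0% = DMSO wells with yeast and 100% = medium wells without yeast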
The depositor's hits bear a star; x = no result given. A selection: hits, their analogues and other compounds. The true share with any hit is near 4.6%.

SMILES	TIM10 inh	SKKanGAS inh	NALP3 yeast inh	tim10-1 inh	tim23-1 inh	tim10-1 conf	tim10 confirm	tim23-1 conf
CCN(CC(=O)NCc1cccs1)C(=O)c1cc(S(=O)(=O)NCc2ccccc2)ccc1C	1.9	-1.6	11.7	-19.9	-9.7	x	x	x
CC(=O)c1cccc(NC(=O)C2=CN3CCS(=O)(=O)N=C3C=C2)c1	0.4	x	22.2	-5.2	-2.0	x	x	x
CCOc1ccc(N(CC(=O)NCc2ccccc2C)S(C)(=O)=O)cc1	14.4	-1.7	10.9	3.9	13.9	x	x	x
O=C(Cc1ccc(F)cc1)c1ccc(O)cc1O	36.7	0.1	5.2	44.0*	54.8*	34.8*	x	44.2*
COC(=O)c1ccccc1S(=O)(=O)NCc1nc2nc(C)cc(C)n2n1	2.9	-4.7	13.2	-1.4	-13.2	x	x	x
Cc1[nH]c2ccc(C(=O)N3CCN(c4ccccc4Cl)CC3)cc2c1C	40.3*	25.0	8.4	57.4*	50.7*	25.4	11.9	47.9*
Cc1ccc(-n2c(SCC(N)=O)nc3c(c2=O)C2(CCCC2)Cc2ccccc2-3)cc1	31.8	17.8	5.8	49.3*	51.9*	36.3*	x	44.5*
Oc1c(Br)cc(Br)cc1/C=N/c1nccs1	29.5	x	13.3	46.3*	75.1*	33.9*	x	89.5*
O=C(NC12CC3CC(CC(C3)C1)C2)C12CC3CC(C1)CC(n1cnc(Cl)n1)(C3)C2	45.9*	-2.9	4.9	65.3*	60.2*	52.7*	45.5*	50.1*
C/C(=N\Nc1cc(N2CCOCC2)nc(C)n1)c1ccc(F)cc1	0.5	-3.1	31.4	17.6	18.7	x	x	x
NC(=S)N/N=C/c1coc2ccc(Cl)cc2c1=O	22.1	1.5	15.5	54.5*	81.7*	16.5	x	80.2*
Cc1cc(C)cc(N=Cc2ccc([N+](=O)[O-])s2)c1	83.0*	5.6	19.2	56.1*	55.0*	70.6*	85.8*	73.8*
O=C(N=C1SCC(=O)N1c1ccccc1Cl)c1ccco1	24.3	-1.9	-4.9	30.4	12.7	x	x	x
CC(C)N1C2OC(C3OC4C(O3)N(C(C)C)S(=O)(=O)N4C(C)C)OC2N(C(C)C)S1(=O)=O (configuration not stated)	89.4*	-10.7	1.3	60.4*	54.8*	71.2*	87.7*	29.0
COc1ccc(/C=C2\CCc3ccccc3C2=O)cc1O	45.1*	4.6	35.7	53.8*	64.8*	41.4*	42.3*	58.8*
Cc1ccc(CSc2nnc(CS(=O)Cc3ccc(Cl)cc3Cl)n2C)cc1 (configuration not stated)	47.5*	-10.1	-1.9	47.3*	50.8*	36.8*	48.4*	44.1*
CC1(C)Cc2c(cnn2-c2ccccc2)C(NC(=O)CCN2CCCC2=O)C1 (configuration not stated)	1.2	-0.1	5.7	16.7	5.8	x	x	x
O=C1/C(=C\c2ccncc2)SC(=S)N1C1CCCCC1	27.3	3.4	14.8	43.5*	51.7*	22.9	x	42.2*
O=C(Nc1cccc(-c2nnc(-c3ccccc3)o2)c1)C1CC1	26.8	7.9	23.9	41.4*	60.0*	19.9	x	75.5*
O=C(CSc1ncccn1)NCC1CCCO1 (configuration not stated)	2.7	0.9	6.8	-8.3	-6.0	x	x	x
CC(C)(C)N=Cc1c(O)ccc2oc3c(c12)CCCC3	34.3	33.8	8.7	41.5*	63.3*	33.4*	x	63.6*
CN(C)C(=O)c1ccc2c(c1[N+](=O)[O-])C(=O)c1ccccc1C2=O	69.0*	19.1	36.4	71.4*	60.8*	61.2*	62.8*	58.2*
CCOC(=O)Cc1csc(NC(=S)NC(=O)c2ccc(Cl)cc2)n1	-2.1	-0.8	10.4	5.8	2.6	x	x	x
Cn1c(=O)[nH]c(=O)c2c1nc(N1CCOCC1)n2CC(=O)c1ccccc1	-13.7	-4.8	1.5	8.9	-1.8	x	x	x
Cc1noc(-c2ccc(Cl)cc2)c1C(=O)O/N=C(\N)c1ccc(C(C)(C)C)cc1	75.7*	7.6	11.0	44.6*	71.3*	12.4	84.5*	58.0*
SMILES	TIM10 inh	SKKanGAS inh	NALP3 yeast inh	tim10-1 inh	tim23-1 inh	tim10-1 conf	tim10 confirm	tim23-1 conf
c1ccc(Nc2cccc(Nc3ccccc3)n2)cc1	60.0*	39.6	28.1	63.9*	38.7	57.2*	-9.9	x
Clc1ccccc1CSc1cc2c(nn1)-c1ccccc1CC2	15.3	35.7	6.0	24.3	17.2	x	x	x
CSCC[C@H](NC(=O)N1CCn2c1nc1ccccc12)C(=O)NCc1ccco1	-3.9	-4.7	-5.3	19.7	11.6	x	x	x
C/C(=N\N=C1\NC(=O)C(CC(=O)Nc2ccc(C)c(Cl)c2)S1)C(C)(C)C (configuration not stated)	43.9*	14.3	-4.5	51.8*	20.6	32.3*	23.4	x
Cn1c(=O)c2c(nc(NCC3CCCC(CN)C3)n2Cc2ccc(Cl)cc2Cl)n(C)c1=O (configuration not stated)	-0.7	-0.5	30.2	-16.4	-31.6	x	x	x
O=C1c2ccc([N+](=O)[O-])cc2S(=O)(=O)N1Cc1ccccc1	52.7*	-2.8	9.7	72.2*	75.8*	69.0*	42.8*	85.5*
COc1ccc([N+](=O)[O-])c(S(=O)(=O)c2ccccc2)n1	-16.4	3.7	33.7	49.6*	76.8*	46.5*	x	47.0*
O=C(COC(=O)Cc1cccs1)NCc1ccc(F)cc1	-1.5	-4.2	7.0	0.8	6.6	x	x	x
Cc1ccccc1C(=O)NC(=S)N(CCO)Cc1ccccc1	-6.0	0.0	22.2	3.8	12.4	x	x	x
Cc1csc(NC(=O)c2cc3c(s2)CCCCC3)n1	41.7*	14.3	-8.3	46.0*	57.1*	38.7*	36.8*	49.2*
COc1ccc(S(=O)(=O)N2CCN(C(=O)c3oc4ccccc4c3C)CC2)cc1	44.2*	-2.1	30.7	57.3*	53.3*	43.4*	55.4*	54.1*
Nc1ccc(Nc2ccccc2N)cc1	-4.6	x	34.2	35.3	26.3	x	x	x
